Key:
Experiment in all cases: PBM binding z-score (relative to random genomic background probes); higher = stronger binding; sequences stand for … in GC…GCGATTGACAGCGTAGAATGAAGG
[1] = test system: FXR:RXRa (NR concentration 270 nM, RXRa partner concentration 90 nM)
Outline: (§1)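 Each nuclear receptor dimer, without ligand, was incubated for 1 h on custom Agilent 4×180K protein-binding microarrays. Binding was detected with antibodies against each partner (one per run), and scanned fluorescence was regression-normalized. The binding z-scores are referenced to random human genomic background probes.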

[2] = test system: LXRa:RXRa (NR concentration 270 nM, RXRa partner concentration 90 nM)
Outline: as §1

[3] = test system: LXRa homodimer (NR concentration 270 nM)
Outline: as §1

[4] = test system: LXRb:RXRa (NR concentration 270 nM, RXRa partner concentration 90 nM)
Outline: as §1

[5] = test system: LXRb homodimer (NR concentration 270 nM)
Outline: as §1

[6] = test system: PPARa:RXRa (NR concentration 270 nM, RXRa partner concentration 90 nM)
Outline: as §1

[7] = test system: PPARg:RXRa (NR concentration 180 nM, RXRa partner concentration 90 nM)
Outline: as §1

[8] = test system: PPARg:RXRa 270nM:90nM, anti-RXR (NR concentration 270 nM, RXRa partner concentration 90 nM)
Outline: as §1

[9] = test system: PPARg:RXRa 30nM:10nM, anti-RXR (NR concentration 30 nM, RXRa partner concentration 10 nM)
Outline: as §1

[10] = test system: PPARg:RXRa 90nM:30nM, anti-RXR (NR concentration 90 nM, RXRa partner concentration 30 nM)
Outline: as §1

Sequence	PBM binding z-score [1]	PBM binding z-score [2]	PBM binding z-score [3]	PBM binding z-score [4]	PBM binding z-score [5]	PBM binding z-score [6]	PBM binding z-score [7]	PBM binding z-score [8]	PBM binding z-score [9]	PBM binding z-score [10]
CCTAGCAGGCCAGGGTCACCCAAGCATTTCGCTT	2.7	1.95	-0.482	2.3	-1.1	3.82	1.34	2.02	-0.0989	1.43
TTACCGAGGTGAAAGGTCGTTGATGCACGCCTTG	3.99	3.64	0.332	3.53	-0.52	5.85	9.29	8.26	7.84	9.2
CGAACTAGGTCACGAGGACAGTGAAGAGGTTGGA	4.56	2.89	0.291	1.98	-0.399	5.33	8.72	7.24	5.15	6.84
CCGACTGGGGCAACGGTTACCATACTCAGTACGA	-0.245	-0.501	-0.164	-0.317	-1.33	1.25	3.08	4.07	2.04	3.93
ATCGAAAGGTCGACGAGGTGAGTATGCACCGTTT	4.61	3.13	-0.377	2.5	0.258	4.53	2.51	3.05	0.831	1.92
CGTCGGAGGACAACAGGAGGTCAGAGCTGCCAGA	1.46	2.29	2.3	1.48	-0.649	1.98	0.434	0.482	-0.532	0.226
AATACAGGGACATCGTAGGCCAGAGTACGCACAG	-0.0851	-0.29	0.107	-0.465	0.118	-0.329	1.07	-0.124	0.0369	0.0571
CGATCTAGGTCACCAGGACAGTGAAGAGGTTGGA	3.81	2.39	0.00222	1.59	-0.455	4.81	8.42	6.67	4.33	6.26
TAGCCTAGGTCATTGGGCCAGTATAGTACGCATC	4.22	3.49	0.558	2.36	0.375	3.82	3.56	3.65	0.801	2.75
CGAACTAGGACAAAGGACAGTGAAAGGCGACGTA	-0.156	-0.553	-0.411	-0.765	-0.967	2.45	5.34	5.78	3.93	5.64
CAAGCTAGGTCAAGAGGTCAAAGTCCGCTTCCCG	7.28	6.35	6.45	5.81	1.58	6.2	6.82	6.77	4.04	6.31
ATATTTAGGTTAGGGTCATTCAGAAAGTAGGGAA	4.69	4.1	1.88	4.8	3.1	5.27	6.6	5.63	3.17	5.27
CTTAGTTGGTCAAGGTCACACACGCTATAGGTAC	4.69	4.17	2.15	4.03	1.14	4.51	4.28	4.71	2.33	3.77
CAAACTAGGTCACGAAAGGTCAAAGCCGAATGAC	7.72	8.31	8.03	7.21	2.38	6.89	10.6	8.43	7.38	8.99
GCTTACGGGTCAAAGGTTATAGTATGAATAGAAT	6.98	5.83	0.73	5.84	0.6	6.76	11.2	9.15	8.51	9.75
CGAACCAGGTCAAAGGACAGTGAAAGGCGACGTA	5.18	3.73	0.284	2.63	-0.254	5.27	7.61	7.03	4.9	6.76
ATATGTAGGTTACATGCGGGTCATTCAGGCTATG	2.21	4.55	0.959	2.66	0.785	4.22	5.9	5.3	2.6	4.65
TGGCCTAGGTCATGCGGGCCAGTATAGTGTCGGC	3.58	2.57	-0.464	1.2	-1.55	3.28	1.7	2.2	0.139	0.89
TAGCCTAGGTCAGATCGGGCGAGTATACGCTATA	1.73	1.03	-0.449	0.569	-0.387	1.58	0.654	1.08	-0.174	0.958
ACTCGGAGGACAAACGTCAGAGCTACGCCAGTGA	-0.117	-0.418	-0.482	-0.769	-0.602	-0.386	0.904	0.765	-0.389	0.589
CGAGCTAGGTCACCAGGACAGTGAAGAGGTTGGA	3.66	2.28	-0.245	1.56	-0.77	3.81	3.74	3.66	0.712	2.68
CGTCCAAGGTCAGAGAGGTCATTGAATGCCGAGT	6.84	6.1	6.22	5.74	0.491	6.01	4.47	5.05	1.68	3.33
ATATGTAGGTTTGGGTCATTCAGAAAGTAGGGAA	1.74	1.71	0.946	2.49	1.68	3.1	2.34	2.64	1.4	2.29
CGAATTAGGTCACCAGGACAGTGAAGAGGTTGGA	4.43	2.73	0.379	2.04	-0.0787	5.25	8.25	6.75	4.82	6.53

Sequence	PBM binding z-score [1]	PBM binding z-score [2]	PBM binding z-score [3]	PBM binding z-score [4]	PBM binding z-score [5]	PBM binding z-score [6]	PBM binding z-score [7]	PBM binding z-score [8]	PBM binding z-score [9]	PBM binding z-score [10]
ATATGTAGGTTAGGGCCATTCAGAAAGTAGGGAA	0.671	0.708	0.2	0.722	0.503	2.71	3.6	3.2	1.06	2.58
CCTACTGTGCCATTCAGAGGTCATTGATCATATG	2.84	4.75	6.87	4.59	1.67	3.96	1.74	2.71	0.936	1.83
CGAACAAGGTCAAAGGACAGTGAAAGGCGACGTA	7.69	5.16	0.368	4.24	0.892	6.01	7.72	6.93	4.75	6.72
ATATGGAGGTTAAGGGTCATTCAGGTTGGTTCGC	6.25	5.67	3.97	5.2	1.77	6	9.22	8.75	7.43	10.3
CGTCCAAGGTCAAGCTCAGTGAAAGAGACTCGAA	7.44	5.54	0.428	3.91	0.539	5.75	5.25	5.77	1.89	4.21
AGTCAAAGTTCACTAGGCAACGTAAGATTCAGCT	5.28	5.12	2.72	2.89	0.757	4.5		6.21	3.31	5.38
CAAAGTAGGTCAAGGTCAAAGTCGGTTTGTGCCA	6.64	5.74	4.44	4.67	1.7	6.22		8.02	7.19	8.49
CCAGACAGGTGAAAGGTCACTCAGTCTGGTACGC	5.43	5.49	2.57	4.91	0.389	6.31		8.84	7.76	8.99
CCGACTGGGGCAAAGGTTACCACACTCAGTACGA	1.86	1.89	0.137	2.27	-0.702	5.83	10.7	8.79	8.43	9.24
ATATGTAGGTTACATCCGAGTCATTCAGGCTATG	0.413	1.95	0.304	0.957	0.682	3.1	5.14	4.01	1.78	3.1
CAAACTAGGTCAAAGGTCAACGTCGAGCCAACCA	8.3	7.18	5.23	7.01	2.37	7.5		11.3	13.9	14.4
TAGCCTAGGTCATTCAGGGGGCAGTATAGAAAGC	5.76	4.78	2.16	5.66	11	4.6	3.97	4.6	1.89	3.53
CGAACTAGGTCAAAGGACAGTGTAAGGCGACGTA	3.76	2.6	-0.176	1.73	-0.314	5.13	9.94	8.19	6.9	8.83
CCTCGGAGGACAACAGGAGGTCAAAGCTGCCAGA	2.61	4.28	5.15	3.51	0.0871	3.68	1.17	1.56	-0.109	0.958
CCCACTGGGGCAAAGGTTACCATACTCAGTACGA	1.6	1.6	-0.143	2	-0.809	5.98		9.71	9.33	11.5
TCTTATAGATCAATAGAGGTTAAGAAAGTGCGCT	1.14	4.21	0.848	2	0.0677	1.92	0.685	2.02	3.21	2.51
AATACAGGGTCACTAGGTCAGAGTAGGTACGAAT	6.69	5.67	2.22	4.43	1.37	6.03		7.62	4.74	7.08
TCTAGTAGGTCACGGAGGTCACACACGACGGGTA	7.27	6.42	5.23	5.56	1.44	6.41		8.31	6.89	8.04
CGAACTAGGTCAAAGGACAGTGAAAGGCGACGTA	4.11	2.54	0.0195	1.9	-0.588	5.72	10.1	8.6	8.13	9.66
CCTACTGGGCGAAGGTCATTGATCAGTCAAAGCA	2.76	2.99	0.677	2.83	-0.515	3.86	3.62	4.54	2.12	4.26
ACTAGGAGGACAAAGGTCAGAGCTACGCCAGTGA	4.32	4.18	1.5	3.58	0.612	5.33		8.36	7.87	8.99
ACTAGTTGCTCAGCTGAGGTCACACACAATTCGG	2.75	2.94	1.75	3.4	0.214	3.4	1.17	1.69	0.448	1.24
CAAACTAGGTCACCGGAAGGTCAAAGTTCGCATG	6.72	6.36	5.74	5.3	1.86	6.44		8.11	6.06	8.3
GATAGTTGGTCAGTAAAAGGTCACACACCGGTCG	3.47	4.21	4.89	4.06	0.786	4.57	3.46	4.68	2.35	3.8

— the supplement of paper PMC6555819
